Experimental data published in PubChem BioAssay (NCATS).
Inconclusive results are not listed. Activity calls are given as the source filed them. Calls follow the shape of the dose curve; as a rule, active = well fitted cell-killing curve with a large enough effect; inconclusive = small, poorly fitted or top-dose-only effect, or effect the other way; inactive = flat fitted curve, though single readings scatter.

These compounds were tested on Tov112D (assay: Primary qHTS to identify gynecologic anti-cancer compounds using libraries of approved drugs and bioactive compounds (AID 1345084; also: nearly all actives have a fitted effect of over 55% in size)). Conditions: Gynecologic cancer cell panel viability, ATPlite luminescence, 48 h; series mostly up to 57.5 µM; activity change, negative = cytotoxicity: at the top concentration.
In short: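 In this quantitative HTS, cell killing is estimated from loss of ATP-dependent luciferase light. Cells see five compound concentrations over a 48 h exposure.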
% is scaled to controls: 0 for no effect and ±100 for the full control effect; potency is read from the fitted curve at half-maximal effect.

| Compound | activity change, negative = cytotoxicity | Potency |
| --- | --- | --- |
| C/C=C(\C)C(=O)O[C@H]1[C@H](OC(C)=O)[C@]2(CO)[C@H](O)[C@H](O)[C@]3(C)C(=CCC4[C@@]5(C)CC[C@H](O[C@@H]6O[C@H](C(=O)O)[C@@H](O)[C@H](O[C@@H]7OC[C@H](O)[C@H](O[C@@H]8OC[C@H](O)[C@H](O)[C@H]8O)[C@H]7O)[C@H]6O[C@@H]6O[C@H](CO)[C@@H](O)[C@H](O)[C@H]6O)C(C)(C)C5CC[C@]43C)[C@@H]2CC1(C)C (some centres undefined) | 8.32% [at 6.55 µM] (inactive) |  |
| C[C@]12CC[C@@H](O)C[C@H]1CC[C@@H]1[C@@H]2CC[C@]2(C)C(=O)CC[C@@H]12 | -3.81% (inactive) |  |
| Clc1ccc(OCC2=NCCN2)cc1Cl | 4.16% (inactive) |  |
| CC12CCC3C(CCC4(O)CC(O)CCC34C=O)C1(O)CCC2C1=CC(=O)OC1 (centres undefined) |  | 0.355 µM (active) |
| COC(=O)C12C(=O)C(C)(O)C(=O)C1(C)C(C)=CC1C34CCC(OC3=O)C(C)(CO)C4CCC12C (centres undefined) | 4.02% [at 25.3 µM] (inactive) |  |
| CCN1C[C@]2(COC(=O)c3ccccc3N3C(=O)C[C@H](C)C3=O)CC[C@H](OC)[C@@]34[C@@H]5C[C@H]6[C@H](OC)[C@@H]5[C@](O)(C[C@@H]6OC)[C@](O)([C@@H](OC)[C@H]23)[C@@H]14 | 8.97% (inactive) |  |
| COC(=O)[C@@]12C(=O)C(C)C(=O)[C@]1(C)C(C)=C[C@H]1[C@]3(C=O)CC[C@H](OC(C)=O)C(C)(C)[C@H]3CC[C@@]12C (some centres undefined) | -0.537% [at 25.3 µM] (inactive) |  |
| COC1=CC(=O)O[C@@H](CCc2ccccc2)C1 | -1.43% (inactive) |  |
| Cn1ncnc1COc1nn2c(-c3c(F)cccc3F)nnc2cc1C1CCC1 | 4.82% (inactive) |  |
| C=C[C@H]1[C@H](O[C@@H]2O[C@H](CO)[C@@H](O)[C@H](O)[C@H]2O)OC=C2C(=O)OCC[C@H]21 | 5% [at 38.5 µM] (inactive) |  |
| C=C(CO)C(=O)O[C@H]1C/C(C)=C/CC/C(CO)=C/[C@H]2OC(=O)C(=C)[C@H]12 | 2.51% [at 38.5 µM] (inactive) |  |
| CN(C(=O)Cc1ccccc1)C(CN1CCCC1)c1ccccc1 (centres undefined) | 3.37% (inactive) |  |
| C[C@@]1(C(=O)O)CC[C@]2(C)CC[C@]3(C)C4=CC(=O)c5cc(O)c(O)cc5[C@]4(C)CC[C@@]3(C)[C@@H]2C1 | -17.9% [at 25.3 µM] (inactive) |  |
| CN1C(=O)N(c2ccc(C#N)c(C(F)(F)F)c2)C(=O)[C@]1(CO)c1ccccc1 | 5.27% (inactive) |  |
| Clc1ccc(N2C[C@H]3CC[C@@H](C2)N3)nn1 | 11.1% (inactive) |  |
| OC1(c2ccc(Cl)cc2)c2ccccc2C2=NCCN21 (centres undefined) | 11.2% (inactive) |  |
| COC1CC(=O)C23C(=O)NC(CC(C)C)C2C(C)=C(C)C(OO)C3/C=C(\C)CCC(O)C1O (centres undefined) | 4.25% [at 25.3 µM] (inactive) |  |
| CO[C@@H]1[C@H](O)[C@@H](O[C@@H]2C[C@H]3CC[C@@H]4C(CC[C@]5(C)[C@@H](C6=CC(=O)OC6)CC[C@]45O)[C@@]3(C)[C@H](O)C2)O[C@H](C)[C@@H]1O[C@@H]1O[C@H](CO)[C@@H](O)[C@H](O)[C@H]1O (some centres undefined) |  | 0.1 µM (active) |
| OCCCCC#Cc1cncc(OC[C@@H]2CCN2)c1 | -4.27% (inactive) |  |
| COC1CC(O[C@H]2CC[C@@]3(C)C(=CCC4C3C(O)[C@@H](O)[C@]3(C)[C@@H](C(C)=O)CC[C@]43O)C2)OC(C)C1OC1CC(OC)C(OC2OC(C)C(O)C(O)C2O)C(C)O1 (some centres undefined) | 3.02% [at 11.6 µM] (inactive) |  |
| N#C[C@@H](O[C@@H]1O[C@H](CO[C@@H]2O[C@H](CO)[C@@H](O)[C@H](O)[C@H]2O)[C@@H](O)[C@H](O)[C@H]1O)c1ccccc1 | -0.402% [at 25.3 µM] (inactive) |  |
| C=C(C)[C@H]1O[C@H]2CC[C@@]3(C)[C@@](O)(CC[C@H]4[C@@H]5OC(C)(C)[C@H]6C[C@@H]7C(=C)Cc8c(Cl)cc9[nH]c(c5c9c8[C@@]76O)[C@@]43C)[C@]23O[C@@H]3[C@H]1O | -1.38% [at 25.3 µM] (inactive) |  |
| CCC(C)(C#N)O[C@@H]1O[C@H](CO)[C@@H](O)[C@H](O)[C@H]1O (some centres undefined) | 6.09% (inactive) |  |
| O=C(N1CCOCC1)N1CCN(c2ccc(Cl)cc2)CC1 | -1.21% (inactive) |  |
| CN1CCCC1CCOC(c1cc2nccc(C(=O)O)c2[nH]1)c1ccccc1Cl (centres undefined) | 13% (inactive) |  |
| CCCCCCn1c(=O)c(C(=O)Nc2ccc(C(=O)OCCC)cc2)c(O)c2ccccc21 | 27% [at 11.6 µM] (inactive) |  |
| C=CC(C)(C)c1[nH]c2cccc3c2c1C[C@@H]1[C@@H]3[C@@H](OC(C)=O)[C@H](C)CN1C | 1.09% [at 38.5 µM] (inactive) |  |
| CC1=C2C[C@H]3[C@@H](CC=C4C[C@@H](O)CC[C@@]43C)[C@@H]2CC[C@]12O[C@@H]1C[C@H](C)CN[C@H]1[C@H]2C | 2.06% (inactive) |  |
| CC1=CC2/C=C(\C)CCC(O)C3OC(C)(C)OC3CC(=O)OC23C(=O)NC(CC(C)C)C3C1C (centres undefined) | 0.348% [at 25.3 µM] (inactive) |  |
